Seven molecules from PubChem BioAssay can be followed below.

The nature of assay [1]: P. berghei load reduction in hepatocytes – cell-based, HepG2, luciferase luminescence, HepG2 viability, primary screen (AID 624349; in the data active = parasite load remaining mostly below about 12%, no sharp cut-off; inactive = mostly above about 10%;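 note: 100% = mean of DMSO negative control wells on the same plate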). Particulars: P. berghei liver stage in HepG2, luciferase luminescence, concentration not given here; parasite load remaining: stronger effect = lower value; viability: measured here: HepG2 viability without parasites.
The nature of assay [2]: signal quenchers or enhancers, Cy5 substrate/SSB – biochemical, NIH Clinical Collection, E. coli SSB, artefact control for HCV NS3 helicase inhibitor project (AID 743268; call rule not given here). Particulars: Cy5-oligo bound E. coli SSB, fluorescence interference.
The test system of assay [3] is Hepatitis C virus NS3 helicase. Description: blockers of NS3h binding to DNA – biochemical, fluorescence polarization, NIH Clinical Collection, primary screen (AID 743270; call rule not given here). As to conditions: NS3 helicase binding to Cy5-dT15 DNA, stronger effect = higher value, concentration not given here. (In general: Polarisation of emitted light reports the rotation of a fluorescent probe.)

Assay [4] addresses Single-stranded DNA-binding protein (Escherichia coli (strain K12)) (UniProt P0AGE0). Briefly: SSB-ssDNA binding inhibitors – biochemical, fluorescence polarization, NIH Clinical Collection, counter-screen for HCV NS3 helicase inhibitor project (AID 743271; in the data active = inhibition above about 28%). As to conditions: E. coli SSB-DNA binding, stronger effect = higher value, concentration not given here.
The nature of assay [5]: compounds distorting NS3 helicase fluorescence signal – biochemical, NIH Clinical Collection, artefact control for HCV NS3 helicase inhibitor project (AID 743272; call rule not given here;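 note: HCV NS3 helicase with a Cy5 labelled single stranded DNA probe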). Particulars: fluorescence interference counterscreen, HCV NS3 helicase assay; stronger effect = lower value. On the technique in general: The purpose of a counterscreen is to sort out artefacts and off-target activity.
Assay [6] can be described thus: viability loss with induced miR-34 in A549 – imaging, A549 dox-inducible miR-34, nuclei and caspase counts, primary screen (AID 1347080;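 active = compounds whose cell count with miR-34 switched on is under 0.7 times the count with it off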). As to conditions: A549 miR-34 inducible, Hoechst nuclei count, 48 h.
Assay [7] in a line: galactose survival enhancers in mitochondrial complex I cybrids – cell-based, galactose medium, ATP luminescence, primary screen (AID 1645843;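 active = z-score of at least 1.8 in each of two replicates, scored against plate mean and spread of sample wells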;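 note: positive z means more ATP and so rescue of galactose-driven cybrid death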). As to conditions: complex I mutant cybrid cells, 72 h, stronger effect = higher value.
Another assay relates to F380Y. Briefly: BK channel mutant inhibitors and activators – cell-based, U2OS BacMam, thallium flux, beta subunits, selectivity assay, profiling panel (AID 1259406).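 Note: initial slope of Thallos dye fluorescence rise after thallium is added; log ratio against the mean of 0.3% DMSO vehicle wells on the same plate.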 As to conditions: U2OS BacMam BK variants, at 30 µM.
Another assay relates to F380Y/beta1. The description is as above. Particulars: U2OS BacMam BK variants, at 30 µM.
The test system of the next assay is F380Y/beta2Delta. The assay is described as above. Particulars: U2OS BacMam BK variants, at 30 µM.
The next assay concerns F380Y/beta4. Described as above. As to conditions: U2OS BacMam BK variants, at 30 µM.
In assay [8] the target is Calcium-activated potassium channel subunit alpha-1 (Homo sapiens) + Leucine-rich repeat-containing protein 26 (Homo sapiens) (UniProt Q12791+Q2I0M4). Described as above. As to conditions: U2OS BacMam BK variants, F380Y/Slo1WT/gamma1, at 30 µM.
In the next assay the test system is R275C. The assay is described as above. Particulars: U2OS BacMam BK variants, at 30 µM.
Another assay relates to R275C/beta1. Described as above. Particulars: U2OS BacMam BK variants, at 30 µM.
The next assay concerns R275C/beta2Delta. The assay is described as above. As to conditions: U2OS BacMam BK variants, at 30 µM.
A further assay concerns R275C/beta4. The assay is described as above. Particulars: U2OS BacMam BK variants, at 30 µM.
A further assay relates to R275C/Slo1WT/beta2. The description is as above. Particulars: U2OS BacMam BK variants, at 30 µM.
Assay [9] can be described thus: modulation of C. elegans fzo-1 (AID 1259413; call rule not given here;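 note: fzo-1 mutant C. elegans worms in liquid wells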). Particulars: C. elegans fzo-1 modulator screen, mean read-out; stronger effect = higher value.
In assay [10] the test system is Neuropilin-2 / VEGF-C interaction (human). Description: small molecules blocking Neuropilin-2/VEGF-C interaction – biochemical, microplate binding format, z-score (AID 743281; call rule not given here). As to conditions: microplate NRP2/VEGF-C binding assay; stronger effect = lower value.
The mark [11] stands for this setting: stronger effect = lower value, cell number ratio, induced over uninduced.
Where [12] appears, read: measured here: relative caspase fold change +Dox/-Dox.
[13] abbreviates: measured here: total cells with miR-34 induction, stronger effect = lower value.
The mark [14] stands for this setting: measured here: total cells without miR-34 induction.

Calls of active or inactive are those of the source.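 Rule for the calls, unless noted: active = thallium flux through the channel raised or lowered by more than 3 SD from vehicle-only wells, actives on both sides; inactive = the rest.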

Chain of Calcium-activated potassium channel subunit alpha-1 (Homo sapiens) + Leucine-rich repeat-containing protein 26 (Homo sapiens) (Q2I0M4 whole entry, looked up, one chain of several): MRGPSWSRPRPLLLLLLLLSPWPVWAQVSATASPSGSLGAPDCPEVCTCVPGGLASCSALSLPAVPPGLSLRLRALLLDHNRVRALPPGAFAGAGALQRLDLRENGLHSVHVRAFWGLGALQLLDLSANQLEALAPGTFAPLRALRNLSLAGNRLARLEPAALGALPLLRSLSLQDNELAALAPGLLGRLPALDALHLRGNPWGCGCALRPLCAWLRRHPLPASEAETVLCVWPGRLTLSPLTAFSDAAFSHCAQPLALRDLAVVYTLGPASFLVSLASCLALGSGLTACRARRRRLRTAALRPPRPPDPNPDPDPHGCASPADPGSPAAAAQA

Turning to `O=C1CN(N=Cc2ccc([N+](=O)[O-])o2)C(=O)N1`, the parasite load remaining in assay [1] is 0.39% (inactive). In assay [1], the viability – broadly, the share of living cells, or the viability signal relative to a control – is 54.9%. The fluorescence ratio in assay [2] and in assay [5] was 1 (inactive) each time. For the same molecule, the results for the inhibition in [3] and in [4] were -3.18% (inactive) and -0.48% (inactive), respectively. Also, the values for the fold change in [6] (setting [11]) and in assay [6] (setting [12]) were 0.912 (inactive) and 2, respectively. The cell count amounted to 9510 in assay [6] (setting [13]) and 10400 in assay [6] (setting [14]). Besides, in [7], the z-score was -1.36 (inactive). Besides, the log fold change Tl+ flux in the assay with F380Y was -0.0264 (inactive); in the assay with F380Y/beta1, -0.025 (inactive); with F380Y/beta2Delta, -0.0429 (inactive); with F380Y/beta4, -0.00406 (inactive); in assay [8] it was 0.0181 (inactive); in the assay with R275C, 0.0135 (inactive). Besides, the log fold change Tl+ flux in the assay on R275C/beta1 was -0.0666 (inactive); with R275C/beta2Delta, 0.0336 (inactive); in the assay with R275C/beta4 it was -0.0417 (inactive); with R275C/Slo1WT/beta2, -0.117 (active).

Turning to `CC(=O)OCC(=O)[C@@]1(O)CC[C@H]2[C@@H]3CCC4=CC(=O)CCC4(C)[C@H]3C(=O)CC21C` (stereo not given in full), the mean signal in assay [9] is 237 (inactive).

Consider `CC(=O)NCCCCCCNC(C)=O`, for which, in assay [1], the parasite load remaining is 100% (inactive). This molecule returned a viability in [1] of 66.5%. Further, the fluorescence ratio is 1.01 (inactive) in assay [2] and 0.97 (inactive) in assay [5]. In addition, the inhibition – broadly, the relative decrease from the control value, in per cent – was -1.19% (inactive) in assay [3] and -3.18% (inactive) in [4]. In addition, the z-score was -0.47 (inactive) in [10] and 0.325 (inactive) in assay [7]. For the same molecule, the mean signal in assay [9] was 268 (inactive). For the same molecule, the values for the fold change in assay [6] (setting [11]) and in [6] (setting [12]) were 0.955 (inactive) and 1.58, respectively. Moreover, the cell count worked out at 9330 in assay [6] (setting [13]) and 9770 in assay [6] (setting [14]). Besides, the log fold change Tl+ flux in the assay with F380Y was 0.015 (inactive); in the assay on F380Y/beta2Delta it was -0.0186 (inactive); in assay [8], 0.0164 (inactive); in the assay on R275C it was 0.0387 (inactive); with R275C/beta1, 0.0269 (inactive); with R275C/beta2Delta, -0.0786 (inactive).

On to `CC12C=CC(=O)C=C1CC[C@@H]1[C@@H]2[C@@H](O)CC2(C)[C@H]1CC[C@]2(O)C(=O)CO` (stereo not given in full), for which, in [9], the mean signal was 258 (inactive).

As to `CC1=C(C/C=C(\C)CCCC(C)CCCC(C)CCCC(C)C)C(=O)c2ccccc2C1=O` (stereo not given), the mean signal in assay [9] was 243 (inactive).

`CC1(C)O[C@@H]2C[C@H]3[C@@H]4C[C@H](F)C5=CC(=O)C=CC5(C)[C@@]4(F)[C@@H](O)CC3(C)C2(C(=O)CO)O1` (stereo not given in full): in assay [9], the mean signal is 256 (inactive).

In the case of `CC1c2cccc(O)c2C(O)=C2C(=O)[C@]3(O)C(O)=C(C(N)=O)C(=O)[C@@H](N(C)C)[C@@H]3C[C@@H]21` (stereo not given in full), the parasite load remaining in assay [1] was 60.3% (inactive). In assay [1], this molecule gave a viability of 97.3%. In addition, the figures for the fluorescence ratio in assay [2] and in assay [5] were 1.04 (inactive) and 0.95 (inactive), respectively. Also, the inhibition is -1.36% (inactive) in [3] and 28.5% (active) in assay [4]. In addition, the fold change is 1 (inactive) in assay [6] (setting [11]) and 1.44 in assay [6] (setting [12]). Moreover, the cell count in assay [6] (setting [13]) and in assay [6] (setting [14]) was 11000 throughout. In [7], the z-score was -0.345 (inactive). The log fold change Tl+ flux in the assay on F380Y is -0.00643 (inactive); with F380Y/beta1 it was -0.038 (inactive); in the assay on F380Y/beta2Delta it was 0.00306 (inactive); in the assay on F380Y/beta4 it was -0.0368 (inactive); in assay [8] it was 0.011 (inactive); in the assay on R275C, -0.004 (inactive). Also, the log fold change Tl+ flux is -0.0442 (inactive) in the assay on R275C/beta1, -0.00508 (inactive) with R275C/beta2Delta, 0.0272 (inactive) with R275C/beta4 and 0.0157 (inactive) in the assay on R275C/Slo1WT/beta2.
